Screening data deposited in PubChem BioAssay by several laboratories.
A selection: hits, their analogues and other compounds. The true share with any hit is near 4.3%.
HSF1 activator: increases HSF-1 driven luciferase reporter signal; NIH3T3-HGL HSF-1 luciferase reporter, MG132, 8 h; 100% = twice DMSO control signal; activation, % at 9 µM; AID 504408; 1.7% of 300,000 active;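 active = mean replicate activation of at least 50% with a set share of replicates each reaching 50%; inconclusive = only one of those two conditions met; inactive = mean below 50% and too few replicates reaching it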
HSF1 inhib: HSF1 inhibition; 0.77% of 300,000 active; NIH3T3-HGL HSE-luciferase, MG132-induced, luminescence 8 h; hits give low values; activity change, negative = inhibition, % at 7.5 µM (by protocol); AID 2098;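 active = more than half of replicate wells show activity change below -50%, luminescence cut by over half; inconclusive = some wells, but at most half, below -50%; inactive = no replicate well below -50%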;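 note: luciferase reports HSF-1 transcriptional activity via heat shock element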
Wnt bcat act: activators of Wnt/beta-catenin signaling; Wnt/beta-catenin reporter cell assay, activator, plate reader; activation, % at 9.35 µM; 1.2% of 300,000 active; AID 743398; in the data active = activation above about 30%, passing the limit was not always enough; inconclusive = no clear call, values can overlap the other calls
esBAF inh: inhibitors of esBAF chromatin remodeling in mouse ES cells; Bmi1-luciferase knock-in reporter, 24 h; 100% = twice the neutral-well signal; reporter increase, % at 12.5 µM; 2% of 350,000 active; in the data active = activation above about 40%; inconclusive = no clear call, values can overlap the other calls;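 note: a rise in the Bmi1 reporter signal indicates esBAF inhibition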
MITF act: MITF TRPM1 promoter activation in melanoma cells | 0.75% of 300,000 active | activation, % at 12.5 µM | AID 588334 | SK-MEL-5 TRPM1-promoter luciferase, 24 h; % of positive control, neutral wells = 0;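 active = mean activation of at least 80% with every replicate also reaching 80%; inconclusive = mean reaches 80% but some replicate falls short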
SMARCA2 activ: increases SMARCA2 function in MMTV reporter cells; MG213 cells, MMTV-luciferase reporter, dexamethasone, overnight; activation, % at 9.1 µM; 1% of 370,000 active; in the data active = activation above about 7.8%
SMARCA2 act conf: confirmation of SMARCA2 (BRM) function activators; activation, % at 9.1 µM; 30% of 3,500 active; shares compounds with SMARCA2 activ; MG213 cells, MMTV-luciferase with dexamethasone, luminescence, overnight; MG213 cells expressing E1A, Rb sequestered; DMSO wells 0%, reference activator 100%;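 active = activation above its plate's cutoff, the mean activation of tested wells plus 3 SD, cut at about 7.9% in these data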
GAL4-VP16 Luc: counter-screen for SMARCA2 activators: GAL4-VP16 luciferase reporter activation; shares compounds with SMARCA2 activ; HEK293 GAL4-VP16 pG5luc reporter, luciferase luminescence; scaled: DMSO wells 0%, SAHA wells 100%; activation, % at 9.1 µM; 41% of 3,500 active; AID 686939;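 active = activation above the solvent-only control well mean plus 3 SD, averaged across control plates, cut at about 5.2% in these data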
Numbers stand for hits; – = inactive; ? = inconclusive; · = no result shown; ! = repeats disagree.

SMILES	HSF1 activator	HSF1 inhib	Wnt bcat act	esBAF inh	MITF act	SMARCA2 activ	SMARCA2 act conf	GAL4-VP16 Luc
C[C@@H]1CN([C@@H](C)CO)C(=O)c2cc(NC(=O)Nc3cccc4ccccc34)ccc2O[C@H]1CN(C)C(=O)Nc1ccccc1	·	·	·	–	·	·	·	·
O=c1oc(-c2ccc(Br)o2)nc2ccccc12	–	–	–	–	–	14	–	–
O=C(Nc1ccccc1Cl)N1[C@@H](CO)[C@@H]2c3ccccc3NC[C@@H]21	·	·	·	–	·	·	·	·
Cn1c(CN2CCCCC2)nc2cc(NC(=O)c3ccc(Cl)cc3)ccc21	–	–	·	?	–	–	·	·
Oc1ccc(Cl)cc1CNc1ccc(Br)cn1	–	–	·	75.4	–	9.9	11.1	10.2
COc1ccc(C2=Nn3c(nnc3-c3ccncc3)SC2)cc1OC	–	–	·	–	–	8.6	–	–
Cc1ccc(-c2nnc(/C=C/c3ccccc3)o2)cc1	–	–	–	·	–	9.1	–	10
C/C(=N\NC(=O)c1ccc2c(c1)OCO2)c1ccc(NC(=O)CCCC(=O)O)cc1	–	–	–	–	–	8.3	–	–
O=C(C[C@@H]1C[C@@H]2c3cc(NC(=O)C4CCOCC4)ccc3O[C@@H]2[C@@H](CO)O1)NCc1cccc(F)c1	·	·	·	–	·	·	·	·
COc1cc2c(cc1NC(=O)c1ccco1)CCCC2	–	–	–	76.4	–	10.3	7.9	11.2
C[C@@H]1CN([C@H](C)CO)C(=O)c2cc(-c3ccccc3F)cnc2O[C@H]1CN(C)Cc1cccc(C(=O)O)c1	·	·	·	–	·	·	·	·
O=C(COc1cccc(C(F)(F)F)c1)Nc1cccnc1	–	–	–	–	–	8.4	–	–
CN(C)C(=O)CCc1nc(-c2ccc(C(C)(C)C)cc2)no1	–	–	–	–	–	11	–	5.3
CCOC(=O)N1CCN(c2c(N3CCN(C(=O)OCC)CC3)c(=O)c2=O)CC1	–	–	–	–	–	–	·	·
O=C(Nc1ccc(F)cc1)N1C[C@@H]2[C@H](c3ccccc31)[C@H](CO)N2Cc1cocn1	·	·	·	–	·	·	·	·
CC(C)c1cc(C(=O)Nc2ccc3c(c2)OCO3)no1	–	–	–	–	–	8.0	–	9.1
C(=N\Nc1nc(N2CCOCC2)nc(N2CCOCC2)n1)/c1ccncc1	–	–	–	·	–	–	·	·
S=c1[nH]ncn1/N=C/c1ccc(N2CCOCC2)cc1	–	–	–	?	·	9.2	9.2	11
CC(=O)c1ccc(NC(=O)/C(Cl)=C/c2ccccc2)cc1	–	–	–	·	138.2	9.7	13.4	12.4
Nc1nccnc1C(=O)N/N=C/c1ccco1	–	–	–	·	·	9.6	–	–
C[C@H](CO)N1C[C@H](C)[C@@H](CN(C)S(=O)(=O)c2ccc(F)cc2)Oc2ccc(N(C)C)cc2CC1=O	·	·	·	–	·	·	·	·
CO[C@@H]1CN(C)C(=O)c2cc(NS(=O)(=O)c3ccccc3C)ccc2OC[C@H](C)N(C)C[C@@H]1C	·	·	·	–	·	·	·	·
CCn1c(Cc2ccccc2)nnc1SCC(=O)NC(C)(C)C	–	–	–	·	–	·	·	·
Fc1cccc(CSc2ccc(-c3ccco3)nn2)c1	–	–	30	66	–	15	13	5.5
O=C(Cn1ncc(Cl)c(Cl)c1=O)NCC1CCCCC1	·	·	–	·	–	13.5	–	–
SMILES	HSF1 activator	HSF1 inhib	Wnt bcat act	esBAF inh	MITF act	SMARCA2 activ	SMARCA2 act conf	GAL4-VP16 Luc
CO[C@@H]1CN(C)C(=O)c2cc(NC(=O)c3cccc(Oc4ccccc4)c3)ccc2OC[C@@H](C)NC[C@@H]1C	·	·	·	–	·	·	·	·
CC(/C=C\c1ccccc1)=C/C(=O)O	–	–	–	·	–	–	·	·
COc1cc(C=NNC(=O)CN2CCN(Cc3ccc(C)cc3)CC2)cc(OC)c1O	·	·	·	·	·	–	·	·
O=C(Nc1ccc2c(c1)OCCO2)NC12CC3CC(CC(C3)C1)C2	–	–	·	–	·	20	12	11
COc1ccccc1Nc1nc(-c2cccs2)cs1	–	–	–	52.5	–	8.4	–	7.4
CC(=NNC(=S)N1CCCC1)c1ccccn1	·	·	–	–	·	–	·	·
C/C=C/C(=O)OCC(=O)Nc1ccc(C)c(S(=O)(=O)N(C)C)c1	–	–	–	·	–	–	·	·
COc1ccc(C(=O)N[C@H](C(=O)Nc2nc3ccccc3[nH]2)C(C)C)cc1	–	–	–	–	–	12.6	12.3	14.8
COc1cccc(C(=O)Nc2ccc3c(c2)C(=O)N(CC2CCCO2)C3=O)c1 (stereo unspecified)	–	–	–	·	–	–	·	·
COc1ccc(NC(=O)c2onc(C)c2Cl)cc1	–	–	–	46	–	10	–	7.0
COc1ccc(OC)c(S(=O)(=O)N2CCC(C(=O)Nc3cccc(C)c3C)CC2)c1	–	–	–	–	–	8.4	–	–
CO[C@H]1CN(C)C(=O)c2ccc(NC(=O)C3CCCC3)cc2OC[C@@H](C)N(C(C)=O)C[C@H]1C	·	·	·	–	·	·	·	·
COc1ccc(CN(C)C[C@@H]2OCCCC[C@@H](C)Oc3ccc(NC(=O)Nc4ccccc4)cc3C(=O)N([C@@H](C)CO)C[C@@H]2C)cc1	·	·	·	–	·	·	·	·
O=C(CCl)NC1CCCc2ccccc21 (stereo unspecified)	–	–	–	·	–	9.3	–	–
O=C(c1ccc(F)cc1)c1cc2ccccc2o1	–	–	65	64	?	11	–	7.4
CCc1nc(SCc2cc(Cl)ccc2OC)n[nH]1	–	–	·	–	–	9.4	–	–
COc1ccc(S(=O)(=O)N2CCCC2)cc1NC(=O)c1ccccc1	–	–	–	–	–	8.1	–	–
CCOC(=O)c1c(C)[nH]c(C)c1S(=O)(=O)N1CCC(c2ccccc2)C1 (stereo unspecified)	–	–	–	–	–	–	·	·
CCN(CC)c1ccc(C=N/C(C#N)=C(\N)C#N)cc1	–	–	·	–	–	8.8	–	7.5
CC1(C)CC(=O)C=C(Nc2ccccc2NC(=O)c2cc(Cl)ccc2F)C1	·	·	·	·	·	9.2	–	–
CN1C(=O)c2cc(NC(=O)c3cnccn3)ccc2OC[C@@H]2O[C@H](CC(=O)N[C@H]3CCN(Cc4ccccc4)C3)CC[C@@H]21	·	·	·	–	·	·	·	·
N#Cc1cc2c(nc1SCc1ccncc1)CCC2	–	–	–	43.5	–	11.6	–	–
CC(=O)N(C)C[C@H]1Oc2cc(C#CC3CC3)ccc2S(=O)(=O)N([C@@H](C)CO)C[C@@H]1C	·	·	·	–	·	·	·	·
COc1ccc(S(=O)(=O)N[C@H]2CC[C@@H](CC(=O)N3CCN(c4ccccc4)CC3)O[C@@H]2CO)cc1	·	·	·	–	·	·	·	·
COCCNC(=O)c1cc2c(=O)n3cccc(C)c3nc2n(Cc2ccncc2)c1=N	–	–	·	–	–	–	·	·
C/C(=N\OC(=O)c1cccc(C)c1)c1sc(-c2ccccc2)nc1C	–	–	·	–	–	–	·	·
